# Screening results deposited in PubChem by National Center for Advancing Translational Sciences (NCATS).
# ALDH1A1 inh = ALDH1A1 (human) enzyme inhibition. 220,000 compounds, 7.3% hits. Purified ALDH1A1, NADH fluorescence, propionaldehyde substrate. Potency, µM (top dose mostly 75.3 µM), inactives show top-dose activity, negative = inhibition, most hits filed as inhibitors; active means well fitted inhibition curve with a large enough effect, not every such curve was filed as active; inconclusive means small, poorly fitted or top-dose-only effect, or another doubt; inactive means no such curve, though single readings can be large or run the other way;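 further: potency means the concentration at half of the fitted maximal effect; plate controls were no enzyme wells and a reference inhibitor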
# Target sequence (P00352 whole entry, looked up): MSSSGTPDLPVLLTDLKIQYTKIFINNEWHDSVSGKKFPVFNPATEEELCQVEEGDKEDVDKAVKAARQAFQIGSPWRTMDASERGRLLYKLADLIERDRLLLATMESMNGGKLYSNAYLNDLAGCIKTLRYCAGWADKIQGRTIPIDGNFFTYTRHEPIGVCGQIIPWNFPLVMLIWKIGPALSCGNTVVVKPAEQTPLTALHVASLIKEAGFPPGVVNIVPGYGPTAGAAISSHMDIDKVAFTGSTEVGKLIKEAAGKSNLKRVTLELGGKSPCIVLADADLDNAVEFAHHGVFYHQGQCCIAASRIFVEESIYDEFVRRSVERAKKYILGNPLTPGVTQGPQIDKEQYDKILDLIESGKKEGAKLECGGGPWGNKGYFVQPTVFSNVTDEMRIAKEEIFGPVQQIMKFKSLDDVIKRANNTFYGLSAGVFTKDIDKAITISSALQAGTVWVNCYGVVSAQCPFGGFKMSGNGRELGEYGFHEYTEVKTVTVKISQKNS
# CBFb-RUNX1 inh = inhibitors of human CBF-beta and RUNX1 interaction; AlphaScreen CBFb-His/RUNX1-biotin binding, biochemical; Potency, µM (series often up to 59.8 µM), inactives show at the top dose activity, negative = inhibition, hits mostly inhibitors; 230,000 tested, under 10 active; further: % of control where 0% means no effect
#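 Room-temperature protein-protein interaction test with 30 nM each of His-tagged CBF-beta and biotinylated RUNX1, 15 min with compound, then 90 min with nickel plus streptavidin beads. Signal read in AlphaScreen mode.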
# HPGD block = HPGD (human) dehydrogenase inhibition | P15428 | purified HPGD, NADH fluorescence kinetic, PGE2 substrate | Potency, µM, without a hit: top-dose activity change, negative = inhibition, usual class: inhibitors | 150,000 compounds, 4.3% hits; active means well fitted inhibition curve with a large enough effect, not every such curve was filed as active; inconclusive means small, poorly fitted or top-dose-only effect, or another doubt; inactive means no such curve, though single readings can be large or run the other way; further: potency means the concentration at half of the fitted maximal effect; on the % scale 0 is the no-effect control and ±100 the full control effect
# Target sequence (P15428 whole entry, looked up): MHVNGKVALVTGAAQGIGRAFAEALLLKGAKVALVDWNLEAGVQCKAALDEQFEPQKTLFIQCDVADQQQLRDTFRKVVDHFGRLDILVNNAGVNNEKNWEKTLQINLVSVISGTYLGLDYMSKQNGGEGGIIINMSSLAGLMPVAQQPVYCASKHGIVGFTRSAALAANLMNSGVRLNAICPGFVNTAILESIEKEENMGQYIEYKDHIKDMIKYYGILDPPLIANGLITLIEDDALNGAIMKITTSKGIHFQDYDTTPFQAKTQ
#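 20 nM HPGD preincubated 15 min at room temperature with compound in 50 mM Tris-HCl pH 8, 0.01% Tween 20. Started with 1 mM NAD+ and 30 uM prostaglandin E2; NADH fluorescence (360/450 nm) read 5 times over 30-s intervals, last minus first.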
# HTT cytoprotect = cytoprotection in Huntington HTT-Q103 PC12 cell model; PC12 HTT-Q103 induced, cytoprotection, ATP luminescence, 40 h; Potency, µM (titrated, usually from 56.4 µM), for the others: cytoprotection (ATP increase), most hits filed as activators; 230,000 compounds, 0.14% hits; AID 1471; further: potency means the concentration at half of the fitted maximal effect; % of control where 0% means no effect; nearly all actives have a fitted effect of over 45% in size
#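 Quantitative HTS on tebufenozide-induced (100 nM) PC12 cells expressing HTTQ103 exon 1–GFP; compounds tested as a concentration series; survival measured via cellular ATP.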
# HTT aggregate = reduces HttQ103-GFP aggregates in PC12 cells; PC12 HttQ103-GFP aggregates, Acumen cytometry, 40 h; Potency, µM (series often up to 46.1 µM), for inactives: at the top dose activity change, negative = inhibition, most hits filed as inhibitors; 220,000 compounds, 1.1% hits; AID 1688; further: potency means the concentration at half of the fitted maximal effect; on the % scale 0 is the no-effect control and ±100 the full control effect; nearly all actives have a fitted effect of over 60% in size
#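 Multiplexed with ATP-based cell death, this channel scores GFP aggregates in PC12 cells expressing inducible HTTex1-Q103-GFP. Induction used 100 nM tebufenozide; compounds were tested in concentration series.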
# PNC assembly inh = perinucleolar compartment assembly inhibition. 140,000 compounds, 3.1% hits. activity change (PNC), negative = inhibition, % at 10 µM. AID 2417. PC3M PTB-GFP, PNC prevalence imaging, 16 h; stronger effect = lower value;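 active means readout at or below -70, meaning at least 70% loss of cells showing the perinucleolar compartment, a nuclear body marking cancer cells; inconclusive means readout between -30 and a set limit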;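 further: plate controls were DMSO wells for no effect and camptothecin positive control wells for full effect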
#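 Compounds are pinned in duplicate onto adhered PC3M cells stably expressing GFP-tagged PTB and incubated 16 h at 37 C. Cells are then fixed, nuclei stained with Hoechst, and PNC-positive cells counted.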
# Starred values were filed as active, the others as inactive; ? = inconclusive; nt = no result given; ! = not confirmed by another sample; [ ] = dose if it differs, or a comment. Hits are enriched below; roughly 11% of the tested compounds scored in any of these assays. Unless noted, the call rests on the fitted dose curve; in most records, active means well fitted curve in the direction sought with a large enough effect; inconclusive means small, poorly fitted or top-dose-only effect, or another doubt; inactive means no such curve, though single readings can be large; an effect the other way counts as inactive or inconclusive.
SMILES,ALDH1A1 inh,CBFb-RUNX1 inh,HPGD block,HTT cytoprotect,HTT aggregate,PNC assembly inh
COc1ccc2[nH]cc(CCNc3cc(-c4ccc(C(=O)N(C)C)cc4)ncn3)c2c1,-2.8%,nt,nt,-13.5%,nt,nt
CSc1cccc(NC(=O)Cn2cccc2)c1,0.631µM*,-5.0%,14.1µM*,-21.0%,8.1%,-8.1
COC(=O)NC(c1cccc(C)c1)[C@]1(C(C)=O)CCOC1=O (some centres not stated),?,-1.3%[13.1 µM],nt,-48.8%[10 µM],nt,nt
CC1(C)Cc2c(c(-c3ccco3)[nH]c(=O)c2C#N)CS1,5.62µM*,-7.8%,14.1µM*,3.6%[10 µM],6.2%,-21.3
CCOC(=O)c1cnc2ccc(C)cc2c1OCc1cc(F)cc(F)c1,14.1µM*,-10.7%,-20.6%,2.1%,0.0%,5.4
O=C(NC1CCCCC1)C1CCC(CNS(=O)(=O)c2cccc3nsnc23)CC1 (configuration not stated),?,-2.1%,-18.2%,-31.0%,4.0%,1.9
CCCn1c(SCC(=O)N2CCCCC2)nnc1-c1ccccn1,-3.3%,-6.2%,nt,-27.5%,0.0%,nt
c1cncc(-c2ccc3ncnc(NC4CCNCC4)c3c2)c1,-6.0%,nt,nt,7.7%,nt,nt
Oc1ccc(O)c(Cc2nc3ccccc3s2)c1,20µM*,?,nt,-9.5%,?,nt
CCCCOC(=O)/C(=C/c1cn(C)c2ccccc12)NC(=O)c1ccc(OC)cc1,6.5%,-4.1%,-1.4%,-27.3%[10 µM],-15.0%,-93.3*
Cc1sc(C(C2C(=O)CC(C)(C)CC2=O)C2C(=O)CC(C)(C)CC2=O)cc1[N+](=O)[O-],12.6µM*,5.4%,nt,-6.9%[10 µM],-4.9%[9.22 µM],nt
O=C(COC(=O)CNC(=O)c1ccc(Cl)cc1)Nc1cccc(S(=O)(=O)N2CCCC2)c1,nt,10.6%,nt,3.1%[10 µM],11.1%[9.22 µM],nt
CCCN(C(=O)CCl)C1=CCCCC1,0.708µM*,3.3%,nt,-67.8%[10 µM],-29.4%,nt
COc1cccc2oc(-c3ccccc3)cc(=O)c12,?,-0.4%,?,-45.4%[1.9 µM],nt,nt
Cc1ccc(NC(=O)c2ccco2)c(NC(=O)C2CCCO2)c1 (configuration not stated),3.2%,4.5%,nt,-26.5%,15.7%,nt
CSc1nc(N)c2ncn([C@H]3O[C@H](COP(=O)(O)OP(=O)(O)OP(=O)(O)O)[C@@H](O)[C@@H]3O)c2n1,-1.4%,3.5%[21.7 µM],-0.8%,?,nt,nt
Cc1cc(/C=C2\SC(=Nc3ccccc3)NC2=O)c(C)n1-c1ccc(S(N)(=O)=O)cc1,28.2µM*,-12.3%,-18.3%,-66.5%,?,-29.8
COC(=O)c1nc2n(n1)C(c1cccc(Cl)c1)C1=C(CCCC1=O)N2 (configuration not stated),17.8%,-2.2%,15.8µM*,-9.0%,0.9%,9.4
COc1ccc(-c2n(Cc3ccccc3)c3ccccc3[n+]2Cc2ccccc2)cc1,?,0.7%,nt,nt,nt,nt
O=C(Nc1nc(-c2ccccn2)cs1)c1ncc(Cl)c(Cl)c1Cl,0.7%,?,-7.6%,-37.3%,?,11.9
COc1ccc(Oc2ncc3nc(C)c(=O)n(C)c3n2)cc1,-1.6%,nt,-6.7%,-13.2%,nt,nt
Clc1ccc2c(NCc3ccco3)ncnc2c1,-6.4%,5.8%,-25.5%,-12.3%,14.1µM*,23.5
Cc1cc(-c2n[nH]c(=S)n2/N=C/c2cccc(O)c2)n[nH]1,1.3%,-3.6%,nt,16.2%[10 µM],0.3%[9.22 µM],nt
COc1ccc(C(=O)CCC(=O)Nc2cccc(Cl)c2)cc1,11.2%,3.7%,nt,-16.7%,7.6%,nt
Cc1cccnc1CN1CCN(C(=O)c2cc(COc3ccc4ncccc4c3)on2)CC1,1.0%,1.1%,nt,-65.9%,6.31µM*,nt
SMILES,ALDH1A1 inh,CBFb-RUNX1 inh,HPGD block,HTT cytoprotect,HTT aggregate,PNC assembly inh
O=C(Nc1ccc([N+](=O)[O-])cn1)C1CC2CCC1C2 (configuration not stated),-12.3%,14.1%,0.8%,nt,-3.7%,36.3
CCOC(=O)C1(CCCc2ccccc2)CCN(C(=O)c2cncs2)CC1,5.62µM*,16.9%,nt,-35.3%,0.7%,nt
CC(C)(C)CC(C)(C)c1ccc(OCCO)cc1,-5.4%,12.6%[21.7 µM],0.1%,7.8%,2.1%,nt
CCn1cnc2sc(-c3ccccc3)cc2c1=O,14.1µM*,5.8%,-20.7%,-78.0%[0.074 µM],-14.4%,11.9
Cc1ccccc1NC(=O)c1ccc(NS(=O)(=O)c2cc(C(C)(C)C)cc(C)c2C)cc1,2.82µM*,-4.0%,-17.1%,-4.2%[10 µM],3.9%,?
COc1ccc(N2C(=O)CC(Sc3n[nH]c(-c4ccccc4)n3)C2=O)cc1 (configuration not stated),nt,11.5%,nt,-0.3%[10 µM],3.7%[9.22 µM],nt
CC1=C(/C=C/C(C)=C/C=C/C(C)=C/C(=O)Nc2ccc(O)cc2)C(C)(C)CCC1,20µM*!,-16.1%,-9.2%,?,?,nt
COCCNC(=O)CCSCc1ccccc1F,-1.4%,1.8%,25.1µM*,5.3%,-15.0%,23.3
CCc1ccc(Nc2ncccc2C#N)cc1,-11.1%,8.8%,?,9.5%,0.8%,35.8
CCOc1ccc(C(C)=O)cc1COC(=O)C1=COCCO1,14.1µM*,9.3%,-18.2%,-16.7%,13.6%,21.0
Cc1ccc(-n2c(C)cc(C(=O)CSc3nncs3)c2C)cc1,5.5%,13.6%,25.1µM*,-114.4%,10µM*,?
COc1cc(S(=O)(=O)N(Cc2ccc(C)cc2)Cc2ccco2)ccc1-n1cnnn1,12.6µM*,-1.6%,-9.5%,11.4%,9.1%[9.22 µM],16.5
Cc1ccc(-c2cc(C(F)F)n3ncc(C(=O)N4CCCc5ccccc54)c3n2)cc1,-1.4%,-1.0%,-15.1%,-2.4%[10 µM],-14.0%,-100.0*
COCC(=O)n1cc(C(=O)OC)c2ccccc21,4.5%,3.9%,-5.0%,0.3%[10 µM],2.2%,?
CCN(Cc1ccccc1)S(=O)(=O)c1ccc(S(=O)(=O)N2CCN(CCC#N)CC2)cc1,?,9.3%,-8.6%,14.9%[10 µM],-7.7%,29.5
COc1ccc(CNc2ccc(-c3ccc(OC)cc3)nn2)cc1,2.2%,2.2%,-10.7%,-8.6%[10 µM],2.4%,-87.9*
Cc1cc(C)c2nc(-c3ccccn3)cc(C(=O)Nc3cc(C)on3)c2c1,?,-3.5%,?,-5.0%,-14.2%,-86.5*
[O-]/[N+](=C/c1ccc(F)cc1)c1ccccc1,?,1.2%,-15.7%,-14.5%,11.8%,11.6
CC(C)COC(=O)NCCOC(=O)Nc1cccc(Cl)c1,3.5%,13.5%,-9.8%,-13.2%[10 µM],10µM*,?
CCN1C(=O)c2cccc3c(NC(=O)c4cccc(N5C(=O)CCC5=O)c4)ccc1c23,2µM*,-2.2%,-14.2%,-17.7%,16.2%,3.9
